About 83,000 compounds went through this panel and 20% of them were active in at least one assay; those are over-represented in the sample as a whole.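 Single-concentration screen, 48 h exposure, 96-well plates. Endpoint: percent growth. Below 10 = active.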
What was measured:
Assay in all cases: NCI-60 one-dose screen, 48 h (100 = growth as untreated, 0 = no growth, -100 = all killed)
SK-MEL-2 melanoma = details: 10 µM
EKVX NSCLC = details: 10 µM
SN12C renal = details: 10 µM
UO-31 renal = details: 10 µM
TK-10 renal = details: 10 µM unless noted
CAKI-1 renal = details: 10 µM
A498 renal = details: 10 µM
CCRF-CEM leukemia = details: 10 µM
MOLT-4 leukemia = details: 10 µM
SR leukemia = details: 10 µM
RPMI-8226 leukemia = details: 10 µM
OVCAR-8 ovarian = details: 10 µM
OVCAR-5 ovarian = details: 10 µM
OVCAR-4 ovarian = details: 10 µM
SK-OV-3 ovarian = details: 10 µM
IGROV1 ovarian = details: 10 µM
OVCAR-3 ovarian = details: 10 µM
HS 578T breast = details: 10 µM
NCI/ADR-RES ovarian = details: 10 µM
ACHN renal = details: 10 µM

Measured: growth

COc1ccc(C(O)c2ccccc2)cc1 (stereo not given)
inactive: SK-MEL-2 melanoma 112% | EKVX NSCLC 101% | SN12C renal 104% | UO-31 renal 81.9% | TK-10 renal 101% | CAKI-1 renal 100% | A498 renal 102% | CCRF-CEM leukemia 106% | MOLT-4 leukemia 94.1% | SR leukemia 102% | RPMI-8226 leukemia 108% | OVCAR-8 ovarian 97.3% | OVCAR-5 ovarian 102% | OVCAR-4 ovarian 92.6% | SK-OV-3 ovarian 99.2% | IGROV1 ovarian 99.3% | OVCAR-3 ovarian 107% | HS 578T breast 108% | NCI/ADR-RES ovarian 105%

CC(C)COC(=O)COC(=O)OCCOCCOC(=O)OCC(=O)OCC(C)C
inactive: SK-MEL-2 melanoma 94.2% | EKVX NSCLC 119% | SN12C renal 97.9% | UO-31 renal 89.8% | TK-10 renal 91.9% | CAKI-1 renal 116% | A498 renal 99.9% | CCRF-CEM leukemia 106% | OVCAR-8 ovarian 99.7% | OVCAR-5 ovarian 101% | OVCAR-4 ovarian 110% | SK-OV-3 ovarian 100% | IGROV1 ovarian 105% | OVCAR-3 ovarian 126% | HS 578T breast 124% | NCI/ADR-RES ovarian 106%

CCOC(=O)C(=O)C=P(c1ccccc1)(c1ccccc1)c1ccccc1
inactive: SK-MEL-2 melanoma 99.6% | EKVX NSCLC 105% | SN12C renal 103% | UO-31 renal 90.2% | TK-10 renal 99% | CAKI-1 renal 101% | A498 renal 105% | CCRF-CEM leukemia 99.9% | MOLT-4 leukemia 101% | RPMI-8226 leukemia 102% | OVCAR-8 ovarian 107% | OVCAR-5 ovarian 101% | OVCAR-4 ovarian 111% | SK-OV-3 ovarian 109% | IGROV1 ovarian 102% | OVCAR-3 ovarian 103% | HS 578T breast 105% | NCI/ADR-RES ovarian 103%

COC(=O)c1ccc(C(C)C)cc1
inactive: SK-MEL-2 melanoma 116% | EKVX NSCLC 92.3% | SN12C renal 99.1% | UO-31 renal 97.4% | ACHN renal 101% | CAKI-1 renal 96.8% | A498 renal 129% | CCRF-CEM leukemia 83.9% | MOLT-4 leukemia 101% | SR leukemia 103% | RPMI-8226 leukemia 99.9% | OVCAR-8 ovarian 106% | OVCAR-5 ovarian 103% | OVCAR-4 ovarian 103% | SK-OV-3 ovarian 83.4% | IGROV1 ovarian 105% | OVCAR-3 ovarian 103% | HS 578T breast 119% | NCI/ADR-RES ovarian 103%

Cc1cc(Cc2cc(C)c(N)cc2N)c(N)cc1N
inactive: SK-MEL-2 melanoma 96.7% | EKVX NSCLC 109% | SN12C renal 88.3% | UO-31 renal 77.2% | TK-10 renal 146% | ACHN renal 98.8% | A498 renal 98.8% | CCRF-CEM leukemia 96.8% | SR leukemia 55.2% | RPMI-8226 leukemia 92.8% | OVCAR-8 ovarian 89.7% | OVCAR-5 ovarian 116% | OVCAR-4 ovarian 111% | SK-OV-3 ovarian 82.2% | IGROV1 ovarian 87.5% | OVCAR-3 ovarian 94.9% | HS 578T breast 93.8% | NCI/ADR-RES ovarian 95.8%

CC(=O)/C(Cc1ccccc1)=N/O
inactive: SK-MEL-2 melanoma 99.7% | EKVX NSCLC 92.4% | SN12C renal 105% | UO-31 renal 96.2% | ACHN renal 98.6% | CAKI-1 renal 100% | A498 renal 75.6% | CCRF-CEM leukemia 99% | MOLT-4 leukemia 85% | SR leukemia 81.8% | RPMI-8226 leukemia 97.5% | OVCAR-8 ovarian 96.1% | OVCAR-5 ovarian 97.7% | OVCAR-4 ovarian 92% | SK-OV-3 ovarian 89.3% | IGROV1 ovarian 112% | OVCAR-3 ovarian 106% | HS 578T breast 100% | NCI/ADR-RES ovarian 99.9%

CCOC(=O)Nc1nn[nH]n1
inactive: SK-MEL-2 melanoma 109% | EKVX NSCLC 112% | SN12C renal 103% | UO-31 renal 96.6% | TK-10 renal 114% | CAKI-1 renal 113% | A498 renal 83.8% | CCRF-CEM leukemia 95% | MOLT-4 leukemia 98.4% | SR leukemia 103% | RPMI-8226 leukemia 106% | OVCAR-8 ovarian 111% | OVCAR-5 ovarian 92.3% | OVCAR-4 ovarian 111% | SK-OV-3 ovarian 116% | IGROV1 ovarian 110% | OVCAR-3 ovarian 103% | HS 578T breast 93.7% | NCI/ADR-RES ovarian 103%

COCCOC(=O)c1ccc(C(C)C)cc1
inactive: SK-MEL-2 melanoma 96.9% | EKVX NSCLC 100% | SN12C renal 103% | UO-31 renal 94.5% | ACHN renal 107% | CAKI-1 renal 99.4% | A498 renal 92.8% | CCRF-CEM leukemia 90.6% | MOLT-4 leukemia 88.2% | SR leukemia 95.7% | RPMI-8226 leukemia 108% | OVCAR-8 ovarian 103% | OVCAR-5 ovarian 104% | OVCAR-4 ovarian 104% | SK-OV-3 ovarian 82.1% | IGROV1 ovarian 104% | OVCAR-3 ovarian 99.5% | HS 578T breast 117% | NCI/ADR-RES ovarian 96%

c1ccc(Sc2ccccc2)cc1
inactive: SK-MEL-2 melanoma 97.5% | EKVX NSCLC 101% | SN12C renal 105% | UO-31 renal 87% | TK-10 renal 101% | A498 renal 97.6% | CCRF-CEM leukemia 97.7% | MOLT-4 leukemia 87.4% | SR leukemia 82.9% | RPMI-8226 leukemia 99.7% | OVCAR-8 ovarian 102% | OVCAR-5 ovarian 104% | OVCAR-4 ovarian 111% | SK-OV-3 ovarian 104% | IGROV1 ovarian 117% | OVCAR-3 ovarian 106% | HS 578T breast 115% | NCI/ADR-RES ovarian 112%

Source: PubChem BioAssay (NCI)
